# Source: PubChem BioAssay (NCI)
# Where “and” joins values, the source holds several entries; their conditions need not be identical. Identical values can stand only once. About 83,000 compounds went through this panel and 20% of them were active in at least one assay; those are over-represented in the sample as a whole.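 Single-concentration screen, 48 h exposure, 96-well plates. Endpoint: percent growth. Below 10 = active.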 Unmarked numbers belong to inactive results. Calls of active or inactive are those of the source.
# Test system: MDA-MB-468 breast
# Assay: NCI-60 one-dose screen, 48 h (100 = growth as untreated, 0 = no growth, -100 = all killed)
# Details: 10 µM unless noted
row,Compound,growth
1,CC(=O)NC(C)(C)C(=O)N1CCC[C@H]1C(=O)NC(C)(C)C(=O)N[C@@H](C)C(=O)NC(C)(C)C(=O)NC(C)(C)C(=O)N[C@@H](CCC(N)=O)C(=O)NC(C)(C)C(=O)N[C@H](C(=O)NC(C)(C)C(=O)NCC(=O)N[C@@H](CC(C)C)C(=O)NC(C)(C)C(=O)N1CCC[C@H]1C(=O)N[C@H](C(=O)NC(C)(C)C(=O)NC(C)(C)C(=O)N[C@@H](CCC(N)=O)C(=O)N[C@@H](CCC(N)=O)C(=O)N[C@H](CO)Cc1ccccc1)C(C)C)C(C)C,-1.54% [4.25 µM] (active)
2,O=C1OCC2=C1C(c1cccc(C(F)(F)F)c1)c1cc3c(cc1N2CCO)OCCO3 (configuration not stated),13.5%
3,CC(C)C[C@H](NC(=O)Cn1ccc(NCc2ccccc2)cc1=O)B(O)O,-41.2% (active)
4,COc1ccc(-c2nc(NN)c3c(C)nn(-c4ccc(F)cc4)c3n2)cc1,25.8%
5,CCCCCCCC/C=C\CCCCCCCCOc1ccccc1CC(=O)NCC[N+](C)(C)C,68.9%
6,c1ccc2c(-c3c4ccsc4cc4[nH]c5ccccc5c34)c[nH]c2c1,15.7%
7,CN1CCN(CCOc2ccc(-c3cnc4c(-c5ccc(C(F)(F)F)cc5)cnn4c3)cc2)CC1,42.1%
8,COc1cc(C2C(C#N)=C(N)Oc3cc4c(cc32)OCO4)cc2c1OCO2 (configuration not stated),-8.15% (active)
9,O=C(Oc1ccc(CCl)cc1)c1ccccc1,-62.7% (active)
10,Cc1ccc(CNc2c3ccccc3nc3ccccc23)cc1,7.18% (active)
11,CC(CC(=O)c1ccccc1)c1ccccc1 (configuration not stated),96.5%
12,N=C(N)c1ccc(-c2ccc(-c3ccccc3)s2)cc1F,-78.4% (active)
13,CC1=C(NCCN2CCCC2)C(=O)c2c(OCc3ccc(C(F)(F)F)cc3)cccc2C1=O,82.2%
14,O=C1OCC2=C1C(c1cccc(Cl)c1)c1cc3c(cc1N2CCO)OCCO3 (configuration not stated),9.02% (active)
15,O=C(O)CCCCc1ccc([N+](=O)[O-])cc1,107% and 115%
16,CC/C=C\C/C=C\C[C@H](O)C/C=C1/C(=O)C=C[C@@H]1C/C=C\CCCC(=O)OC,-51.7% (active)
17,CCOC(=O)c1cc2c(n1Cc1cccc(OC)c1)-c1oncc1CCC2,11.9%
18,Cc1ccc2c(=O)cc(C(=O)Nc3sc4c(c3C(=O)NCc3cccnc3)CCCC4)oc2c1C,109%
19,Cc1nc2sc(C(=O)Nc3cccc(Cl)c3C)c(N)c2cc1C(C)O (configuration not stated),25.4%
20,COc1ccc(CNc2c3ccccc3nc3ccccc23)cc1F,-18.7% (active)
21,c1cc(-c2nc3ccc4[nH]ncc4c3c3c2CCCC3)[nH]n1,43.6%

row,Compound,growth
1,Ic1ccc(Nc2nc3nonc3nc2Nc2ccc(I)cc2)cc1,-4.36% (active)
2,NCc1c(O)ccc2ccccc12,93.9%
3,CN(Cc1ccccc1)c1ccc(SC#N)cc1,84.2%
4,COc1ccc(-c2cnc(NC(=O)CCCCCCNC(=O)C(O)(O)C(F)(F)F)s2)cc1,-33.6% (active)
5,O=C1OC(=O)C2C1CC=CC2c1ccccc1 (configuration not stated),93.3%
6,O=S(=O)(Nc1cc(Cl)c(F)c(Cl)c1)c1ccc(-c2cnc(C3CC3)o2)cc1,13.5%
7,Nc1ccc(Cl)cn1,102%
8,CO[C@]12C=C/C(=C(/C(=O)OCc3cccnc3)C(=O)CCCCCCCC[C@@]3(OC)C=C/C(=C(/C(=O)OCc4cccnc4)C(=O)CCCCCCCC1)O3)O2,-4.86% (active)
9,Cc1ncc(CO)c(C(=O)O)c1O,108%
10,CN1C(=O)/C(=C/C=C/c2ccco2)SC1=S,5.83% (active)
11,Cn1c(/C(C#N)=C/c2ccc3ccccc3c2)cc2ccccc21,-3.16% (active)
12,Cc1c2ccccc2nc2c1ccc1cccnc12,89.8%
13,O=C(Nc1cccc(-n2ccc3c(NC(=O)c4ccccc4)nccc32)c1)Nc1cc(C(F)(F)F)cc(C(F)(F)F)c1,7.42% (active)
14,COc1ccc(C(Cn2ccnc2)Sc2ccc(Cl)c(Cl)c2)cc1 (configuration not stated),63%
15,Cn1cc([C@@H]2Nc3ccc4[nH]ncc4c3[C@H]3[C@H]4CCC(C4)[C@H]32)c(C(F)(F)F)n1,53.4%
16,Cc1ccc(C(=O)N(CCCN)[C@@H](c2nc3cc(Cl)ccc3c(=O)n2Cc2ccccc2)C(C)C)cc1,-84.4% (active)
17,CC(=O)OC[C@H]1OC(Sc2sc(C(=O)c3ccc(Br)cc3)c(N)c2-c2nc3ccccc3s2)[C@H](OC(C)=O)[C@@H](OC(C)=O)[C@H]1OC(C)=O (some centres not stated),91.9%
18,CC1CN(S(=O)(=O)c2oc(-c3ccc(Cl)cc3)nc2C#N)CC(C)O1 (configuration not stated),70%
19,C=C1C(=O)O[C@H]2[C@H]1CC/C(COC(=O)NCc1ccc(Cn3c(=O)sn(CCI)c3=O)cc1)=C\CC[C@@]1(C)O[C@@H]21,-37.1% (active)
20,CCCCCCCCCCCCCCCCNc1ccccc1,108%
21,O=C1/C(=C2/C=Nc3ccccc32)N(O)c2ccccc21,62.2%

row,Compound,growth
1,O=C1Cc2cc(CCn3cncn3)c(Cl)cc2N1,35.1%
2,Cc1[nH]n(-c2ccccc2)c(=O)c1C=NC(=S)C(N)=S,95.9%
3,O=C(O)c1[nH]c(=O)[nH]c(=O)c1[N+](=O)[O-],109%
4,Clc1cccc(-c2cc(-c3ccc4c(c3)OCCO4)[nH]n2)c1,6.54% [25 µM] (active)
5,Cc1ccc2c(n1)C(=O)C(Cl)=C(Nc1cccc(C(=O)OC(C)(C)C)c1)C2=O,-57.7% (active)
6,O=C1c2c(c3c4cc(Br)ccc4[nH]c3c3ccc4ccccc4c23)C(=O)N1O,62.1%
7,Cn1cc(-c2csc(-c3cn(CCNC(=O)OC(C)(C)C)c4ccc(F)cc34)n2)c2cccnc21,19.5%
8,Cc1ccc(/C=C2\CN(C(=O)OC(C)(C)C)C/C(=C\c3ccc(C)cc3)C2=O)cc1,56.2%
9,COc1cc(C2CC(C3C(=O)N(C)C(=O)N(C)C3=O)=NN2c2cc(Cl)cc(Cl)c2)cc(OC)c1OC (configuration not stated),84.5%
10,CNC(=O)c1cc(Oc2ccc3c(c2)sc2nc(-c4ccc(NC(=O)Nc5ccc(Cl)c(C(F)(F)F)c5)cc4)cn23)ccn1,93.9%
11,O=C(C[n+]1ccccc1Cl)c1ccc2c(c1)CCCC2,45.1%
12,Nc1ncnc2c1ccn2-c1cccc(NC(=O)c2ccc(N3CCOCC3)c(C(F)(F)F)c2)c1,40.3%
13,COc1ccc(-c2nc(SCC(C)C)nc(N/N=C\c3ccc(F)cc3)c2C#N)cc1,102%
14,COc1cc(C2C=C(C)N=C3SC=C(C)N32)cc(OC)c1OC (configuration not stated),-74.2% (active)
15,OCc1ccccc1F,72.9%
16,O=C1[C@@H](OS(=O)(=O)CC(F)(F)F)[C@H](c2ccc(F)cn2)N1c1cc2c3ccccc3ccc2c2ccccc12,89.4%
17,Cc1cc(C)n(C(=O)c2nn(-c3ccc(Cl)cc3)cc2O)n1,64.6%
18,Cc1c(C(N)=O)sc2c1c(=O)n(Cc1ccccc1)c1nnc(SCC(=O)Nc3ccc(Cl)cc3)n21,39.6%
19,ONc1nc(NO)c2[nH]cnc2n1,47.6%
20,CC(=O)C1CC(C)CCC1C(C)C (configuration not stated),-8.03% (active)
21,COc1cccc2c1C(=O)c1c(O)c3c(c(O)c1C2=O)C[C@](O)(C(=O)CO)C[C@H]3O[C@@H]1C[C@@H](NC(=O)CCCCCN(C)C2(c3ccc(F)cc3)CC3CCC2C3)[C@H](O)[C@@H](C)O1 (some centres not stated),4.63% (active)

row,Compound,growth
1,CCCCCCCCCCCCNC(=O)[C@H]1CSC(c2ccc(OC)c(F)c2)N1 (some centres not stated),-81.4% (active)
2,Cc1cc(-c2nc3ccccc3s2)ccc1NC(=O)COc1ccc(Cl)cc1,-39% (active)
3,N#C/C(=C\c1ccc(-c2ccc(Cl)cc2Cl)o1)c1ccc(F)cc1,96.3%
4,O=c1[nH][nH]c(=O)c2cc([N+](=O)[O-])ccc12,109%
5,O=C(NCCNC(=O)c1ccc(Cl)cc1Cl)c1ccc(Cl)cc1Cl,104%
6,Cc1nc(N=C(N)N)nc2ccc3ccccc3c12,-55.8% (active)
7,CC(C)c1ccc(C(=O)Nc2sc3c(c2C(N)=O)CCC(=O)C3)cc1,-47.6% (active)
8,COc1cc(/C=C/C(=O)c2cc(-c3ccccc3)ccc2O)cc(OC)c1OC,58.3%
9,COc1ccc(-c2cc(-c3cn(-c4cccc(Cl)c4)nc3-c3ccc(OC)cc3)on2)cc1,88.9%
10,Cc1ccc(S(=O)(=O)OCCCOS(=O)(=O)c2ccc(C)cc2)cc1,100%
11,Clc1ccc(C(SCc2ccccc2)SCc2ccccc2)cc1,77.7%
12,S=C=Nc1ccc2ccccc2c1,97.3%
13,CCCC(=O)NC(c1cccnc1)c1cc(C)c2cccnc2c1O (configuration not stated),19.8%
14,C=C(C)[C@@H]1CC[C@]2(C(=O)N3CCNCC3)CC[C@]3(C)[C@H](CC[C@@H]4[C@@]5(C)C/C(=C/c6ccncc6)C(=O)C(C)(C)[C@@H]5CC[C@]43C)[C@@H]12,95%
15,C=C1C(=O)O[C@H]2[C@H]1CC/C(COC(=O)CCSSCCC(=O)OC/C1=C/CC[C@@]3(C)O[C@H]3[C@H]3OC(=O)C(=C)[C@@H]3CC1)=C\CC[C@@]1(C)O[C@@H]21,-54% (active)
16,Cc1ccc2c(c1)C(C)Cc1c(N(C)C)ncnc1N2C (configuration not stated),13%
17,CCCn1c(=S)sc2c1nc(C)n1c(Nc3ccccc3)nnc21,51.5%
18,C#CCN(C)CCCOc1ccc(NCc2ccc(C(=O)NO)cc2)cc1Cl,-5.18% (active)
19,CC[C@]12C=CCN3CC[C@@]4(c5ccc(OC)cc5N(C)[C@H]4[C@@](O)(C(=O)OC)[C@@H]1OC(=O)CCC(=O)O[C@H]1CC[C@H]4[C@@H]5CCC6=CC(=O)CC[C@@H]6[C@H]5CC[C@]14C)[C@@H]32,-30.2% [100 µM] (active)
